Unmarked numbers belong to inactive results. No rule for the calls is given here.
What follows are compounds tested against Pantothenate synthetase (Mycobacterium tuberculosis (strain ATCC 25618 / H37Rv)) (UniProt P9WIL5) (assay: Coupled enzyme confirmation of inhibitors against recombinant Mtb PanC (AID 375;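 also: 0% = full reaction with vehicle and 100% = no enzyme background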)). Conditions: coupled enzyme assay; at 10 µM, hits give high values.
Sequence of Pantothenate synthetase (Mycobacterium tuberculosis (strain ATCC 25618 / H37Rv)) (P9WIL5 whole entry, looked up): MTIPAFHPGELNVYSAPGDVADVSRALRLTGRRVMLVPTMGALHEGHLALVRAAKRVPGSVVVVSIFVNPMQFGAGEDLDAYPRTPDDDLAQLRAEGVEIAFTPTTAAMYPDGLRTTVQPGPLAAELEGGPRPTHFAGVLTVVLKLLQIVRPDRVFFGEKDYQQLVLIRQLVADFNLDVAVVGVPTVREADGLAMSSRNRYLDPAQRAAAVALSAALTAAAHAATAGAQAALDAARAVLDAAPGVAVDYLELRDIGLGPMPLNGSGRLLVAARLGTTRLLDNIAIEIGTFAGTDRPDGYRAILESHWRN

SMILES	inhibition
CC(=O)Nc1ccc(S(=O)(=O)NCc2csc(-c3cccnc3)n2)cc1	0%
O=C(CCn1c(=O)oc2ccccc21)NCCN1CCOCC1	4%
Cc1ccc(C)c2[nH]c(=O)c(CCNC(=O)c3ccc(S(=O)(=O)N(C)C)cc3)cc12	0%
CCOC(=O)c1cc2ccc(OC)c(OC)c2c(=O)s1	0%
Cc1cc(C(F)F)n2ncc(C(=O)NC3CCCCCC3)c2n1	0%
CCN(CCCNC(=O)C1CCN(S(=O)(=O)c2cccc3nonc23)CC1)Cc1ccccc1	6%
